This passage reports binding signal results from paper PMC11006913.

Assay in all cases: PBM; 200 nM protein, PBS
What all share (conditions): dsDNA, one strand shown

For experiment [1], the target named is HOXD13 (Homo sapiens, UniProt P35453 263-343, T313R).
The target of experiment [2] is HOXD13 (Homo sapiens, UniProt P35453 263-343).
In experiment [3] the target is T1, NKX2-6 (Homo sapiens, UniProt A6NCS4 118-204).
T1 sequence: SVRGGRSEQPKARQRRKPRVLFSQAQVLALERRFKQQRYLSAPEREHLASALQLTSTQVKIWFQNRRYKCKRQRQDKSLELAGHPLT

The target of experiment [4] is HOXD13 (Homo sapiens, UniProt P35453 263-343, T313A).
Experiment [5] addresses T2, NKX2-6 (Homo sapiens, UniProt A6NCS4 118-204, F151L).
T2 sequence: T1 sequence with F34L

Experiment [6] concerns the target ALX3 (Homo sapiens, UniProt O95076 139-225, N203Q).
The target in experiment [7] is ALX3 (Homo sapiens, UniProt O95076 139-225, N203S).
Experiment [8] has as its target ALX3 (Homo sapiens, UniProt O95076 139-225).
A further experiment concerns the target HOXA2 (Homo sapiens, UniProt O43364 129-215, R185K).
Experiment [9] deals with ALX3 (Homo sapiens, UniProt O95076 139-225, L168V).
Experiment [10] addresses ALX3 (Homo sapiens, UniProt O95076 139-225, L168Q).
The target in another experiment is HOXC10 (Homo sapiens, UniProt Q9NYD6 254-340, K271E).

Substitutions are numbered along the chain they refer to.

HOXD13 (Homo sapiens, UniProt P35453 263-343), sequence (P35453 263-343): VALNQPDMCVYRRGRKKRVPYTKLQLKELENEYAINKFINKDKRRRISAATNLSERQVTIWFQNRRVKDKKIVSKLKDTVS
ALX3 (Homo sapiens, UniProt O95076 139-225, N203S), sequence (O95076 139-225 N203S): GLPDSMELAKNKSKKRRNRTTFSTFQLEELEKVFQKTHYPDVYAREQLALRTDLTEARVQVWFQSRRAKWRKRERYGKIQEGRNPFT
HOXD13 (Homo sapiens, UniProt P35453 263-343, T313A), sequence (P35453 263-343 T313A): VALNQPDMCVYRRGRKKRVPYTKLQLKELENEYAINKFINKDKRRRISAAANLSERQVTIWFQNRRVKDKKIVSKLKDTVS
HOXD13 (Homo sapiens, UniProt P35453 263-343, T313R), sequence (P35453 263-343 T313R): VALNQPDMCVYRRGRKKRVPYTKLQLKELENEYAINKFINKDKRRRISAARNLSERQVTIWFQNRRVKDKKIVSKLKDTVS
ALX3 (Homo sapiens, UniProt O95076 139-225, N203Q), sequence (O95076 139-225 N203Q): as the sequence (O95076 139-225 N203S) above, with S65Q counted along it
ALX3 (Homo sapiens, UniProt O95076 139-225), sequence (O95076 139-225): as the sequence (O95076 139-225 N203S) above, with S65N counted along it
ALX3 (Homo sapiens, UniProt O95076 139-225, L168V), sequence (O95076 139-225 L168V): as the sequence (O95076 139-225 N203S) above, with L30V, S65N counted along it
HOXA2, sequence (O43364 129-215 R185K): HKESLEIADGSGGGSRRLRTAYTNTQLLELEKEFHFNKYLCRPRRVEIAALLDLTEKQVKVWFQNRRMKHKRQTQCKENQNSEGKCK
ALX3 (Homo sapiens, UniProt O95076 139-225, L168Q), sequence (O95076 139-225 L168Q): as the sequence (O95076 139-225 N203S) above, with L30Q, S65N counted along it
HOXC10, sequence (Q9NYD6 254-340 K271E): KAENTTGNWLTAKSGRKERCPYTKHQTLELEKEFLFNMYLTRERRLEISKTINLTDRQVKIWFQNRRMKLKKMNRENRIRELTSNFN

With TATAAACA, the binding signal in the experiment with HOXD13 [1] is 10.7 upbm affinity estimate (log intensity, higher = more binding, comparable within an allelic series).

On to TCACTAAA, for which the binding signal in the experiment with HOXD13 [1] was 10.1 upbm affinity estimate (log intensity, higher = more binding, comparable within an allelic series); with HOXD13 [2], 10.6 upbm affinity estimate (log intensity, higher = more binding, comparable within an allelic series).

On to GCCTCCAC, for which the binding signal in the experiment with HOXD13 [1] was 9.56 upbm affinity estimate (log intensity, higher = more binding, comparable within an allelic series); with NKX2-6 [3], 9.6 upbm affinity estimate (log intensity, higher = more binding, comparable within an allelic series); with HOXD13 [2], 9.59 upbm affinity estimate (log intensity, higher = more binding, comparable within an allelic series); in the experiment with HOXD13 [4], 9.61 upbm affinity estimate (log intensity, higher = more binding, comparable within an allelic series); with NKX2-6 [5] it was 9.3 upbm affinity estimate (log intensity, higher = more binding, comparable within an allelic series).

On to TATTATAA, for which the binding signal with ALX3 [6] is 8.66 upbm affinity estimate (log intensity, higher = more binding, comparable within an allelic series); with ALX3 [7] it was 8.67 upbm affinity estimate (log intensity, higher = more binding, comparable within an allelic series).

For ATTATTTA, the binding signal was 8.54 upbm affinity estimate (log intensity, higher = more binding, comparable within an allelic series) in the experiment with ALX3 [6] and 8.69 upbm affinity estimate (log intensity, higher = more binding, comparable within an allelic series) in the experiment with ALX3 [7].

In the case of CATTTATA, the binding signal with HOXD13 [1] was 10.7 upbm affinity estimate (log intensity, higher = more binding, comparable within an allelic series).

Turning to CCTATTAC, the binding signal in the experiment with ALX3 [6] was 8.28 upbm affinity estimate (log intensity, higher = more binding, comparable within an allelic series); with ALX3 [8] it was 10.8 upbm affinity estimate (log intensity, higher = more binding, comparable within an allelic series); with ALX3 [7], 8.28 upbm affinity estimate (log intensity, higher = more binding, comparable within an allelic series).

GAATATCA: the binding signal is 8.19 upbm affinity estimate (log intensity, higher = more binding, comparable within an allelic series) in the experiment with ALX3 [6]; 8.71 upbm affinity estimate (log intensity, higher = more binding, comparable within an allelic series) with ALX3 [8]; 8.23 upbm affinity estimate (log intensity, higher = more binding, comparable within an allelic series) with ALX3 [7].

Consider CTCGTTAA, for which the binding signal with HOXD13 [1] is 10.7 upbm affinity estimate (log intensity, higher = more binding, comparable within an allelic series); in the experiment with HOXA2 it was 13.1 upbm affinity estimate (log intensity, higher = more binding, comparable within an allelic series); with HOXD13 [2], 12.1 upbm affinity estimate (log intensity, higher = more binding, comparable within an allelic series); in the experiment with HOXD13 [4], 12 upbm affinity estimate (log intensity, higher = more binding, comparable within an allelic series).

For the sequence CTAACAAC, the binding signal is 8.26 upbm affinity estimate (log intensity, higher = more binding, comparable within an allelic series) with ALX3 [6]; 9.15 upbm affinity estimate (log intensity, higher = more binding, comparable within an allelic series) with ALX3 [8]; 8.24 upbm affinity estimate (log intensity, higher = more binding, comparable within an allelic series) with ALX3 [7].

With CTTATTGC, the binding signal is 10.1 upbm affinity estimate (log intensity, higher = more binding, comparable within an allelic series) with HOXD13 [1] and 10.7 upbm affinity estimate (log intensity, higher = more binding, comparable within an allelic series) in the experiment with HOXD13 [2].

CATTTGCC: the binding signal in the experiment with ALX3 [6] is 7.93 upbm affinity estimate (log intensity, higher = more binding, comparable within an allelic series); with ALX3 [8] it was 8.86 upbm affinity estimate (log intensity, higher = more binding, comparable within an allelic series); in the experiment with ALX3 [7], 7.93 upbm affinity estimate (log intensity, higher = more binding, comparable within an allelic series).

On to ATTAGTTA, for which the binding signal with ALX3 [6] is 8.55 upbm affinity estimate (log intensity, higher = more binding, comparable within an allelic series); with ALX3 [7], 8.67 upbm affinity estimate (log intensity, higher = more binding, comparable within an allelic series).

For the sequence CCCGGCCA, the binding signal with HOXD13 [1] was 9.5 upbm affinity estimate (log intensity, higher = more binding, comparable within an allelic series); with NKX2-6 [3], 9.65 upbm affinity estimate (log intensity, higher = more binding, comparable within an allelic series); with HOXD13 [2], 9.64 upbm affinity estimate (log intensity, higher = more binding, comparable within an allelic series); in the experiment with HOXD13 [4] it was 9.63 upbm affinity estimate (log intensity, higher = more binding, comparable within an allelic series); in the experiment with NKX2-6 [5] it was 9.26 upbm affinity estimate (log intensity, higher = more binding, comparable within an allelic series).

As for ATATTTAA, the binding signal with ALX3 [6] was 8.67 upbm affinity estimate (log intensity, higher = more binding, comparable within an allelic series); with ALX3 [7], 8.84 upbm affinity estimate (log intensity, higher = more binding, comparable within an allelic series).

Take CTCATCAA: the binding signal in the experiment with ALX3 [6] is 8.12 upbm affinity estimate (log intensity, higher = more binding, comparable within an allelic series); with ALX3 [8], 9.41 upbm affinity estimate (log intensity, higher = more binding, comparable within an allelic series); with ALX3 [7], 8.16 upbm affinity estimate (log intensity, higher = more binding, comparable within an allelic series).

With AGATTTTA, the binding signal with ALX3 [6] is 8.19 upbm affinity estimate (log intensity, higher = more binding, comparable within an allelic series); in the experiment with ALX3 [8], 9.08 upbm affinity estimate (log intensity, higher = more binding, comparable within an allelic series); in the experiment with ALX3 [7] it was 8.26 upbm affinity estimate (log intensity, higher = more binding, comparable within an allelic series).

In the case of TCTATTAA, the binding signal in the experiment with HOXD13 [1] was 10.7 upbm affinity estimate (log intensity, higher = more binding, comparable within an allelic series).

ATATTCAA: the binding signal with ALX3 [6] was 8.33 upbm affinity estimate (log intensity, higher = more binding, comparable within an allelic series); with ALX3 [8], 9.13 upbm affinity estimate (log intensity, higher = more binding, comparable within an allelic series); in the experiment with ALX3 [9], 8.63 upbm affinity estimate (log intensity, higher = more binding, comparable within an allelic series).

For the sequence CTCCAGCC, the binding signal in the experiment with ALX3 [6] is 7.6 upbm affinity estimate (log intensity, higher = more binding, comparable within an allelic series); in the experiment with ALX3 [8] it was 7.5 upbm affinity estimate (log intensity, higher = more binding, comparable within an allelic series); with ALX3 [10], 7.62 upbm affinity estimate (log intensity, higher = more binding, comparable within an allelic series); with ALX3 [9] it was 7.62 upbm affinity estimate (log intensity, higher = more binding, comparable within an allelic series); in the experiment with ALX3 [7], 7.57 upbm affinity estimate (log intensity, higher = more binding, comparable within an allelic series).

On to TTATAGAA, for which the binding signal with ALX3 [6] was 8.31 upbm affinity estimate (log intensity, higher = more binding, comparable within an allelic series); in the experiment with ALX3 [8], 9.6 upbm affinity estimate (log intensity, higher = more binding, comparable within an allelic series); in the experiment with ALX3 [7], 8.38 upbm affinity estimate (log intensity, higher = more binding, comparable within an allelic series).

Consider TATATTAA, for which the binding signal in the experiment with HOXD13 [1] was 10.7 upbm affinity estimate (log intensity, higher = more binding, comparable within an allelic series).

AGTTACAG: the binding signal in the experiment with ALX3 [6] was 8.16 upbm affinity estimate (log intensity, higher = more binding, comparable within an allelic series); with ALX3 [8], 8.82 upbm affinity estimate (log intensity, higher = more binding, comparable within an allelic series); with ALX3 [7] it was 8.25 upbm affinity estimate (log intensity, higher = more binding, comparable within an allelic series).

With AATCATTC, the binding signal with ALX3 [6] is 8.14 upbm affinity estimate (log intensity, higher = more binding, comparable within an allelic series); with ALX3 [8], 10 upbm affinity estimate (log intensity, higher = more binding, comparable within an allelic series); with ALX3 [7], 8.17 upbm affinity estimate (log intensity, higher = more binding, comparable within an allelic series).

Regarding GAAGGCCC, the binding signal is 9.62 upbm affinity estimate (log intensity, higher = more binding, comparable within an allelic series) in the experiment with HOXD13 [1]; 9.68 upbm affinity estimate (log intensity, higher = more binding, comparable within an allelic series) in the experiment with HOXD13 [2]; 9.79 upbm affinity estimate (log intensity, higher = more binding, comparable within an allelic series) with HOXD13 [4].

With TCCATAAA, the binding signal with HOXD13 [1] is 10.7 upbm affinity estimate (log intensity, higher = more binding, comparable within an allelic series); with HOXD13 [2] it was 11.9 upbm affinity estimate (log intensity, higher = more binding, comparable within an allelic series); in the experiment with HOXC10 it was 11.4 upbm affinity estimate (log intensity, higher = more binding, comparable within an allelic series); in the experiment with HOXD13 [4], 11.7 upbm affinity estimate (log intensity, higher = more binding, comparable within an allelic series).

With CCCCTCGC, the binding signal with HOXD13 [1] is 9.62 upbm affinity estimate (log intensity, higher = more binding, comparable within an allelic series); with HOXD13 [2], 9.63 upbm affinity estimate (log intensity, higher = more binding, comparable within an allelic series); with HOXD13 [4], 9.67 upbm affinity estimate (log intensity, higher = more binding, comparable within an allelic series).

GGGTTGAA: the binding signal in the experiment with HOXD13 [1] was 9.64 upbm affinity estimate (log intensity, higher = more binding, comparable within an allelic series); in the experiment with HOXD13 [2], 9.57 upbm affinity estimate (log intensity, higher = more binding, comparable within an allelic series); in the experiment with HOXD13 [4], 9.62 upbm affinity estimate (log intensity, higher = more binding, comparable within an allelic series).

On to AATAAACC, for which the binding signal with HOXD13 [1] is 10.6 upbm affinity estimate (log intensity, higher = more binding, comparable within an allelic series); in the experiment with HOXD13 [2] it was 11.8 upbm affinity estimate (log intensity, higher = more binding, comparable within an allelic series); in the experiment with HOXD13 [4], 11.6 upbm affinity estimate (log intensity, higher = more binding, comparable within an allelic series).

As for AAGGGGGG, the binding signal with HOXD13 [1] is 9 upbm affinity estimate (log intensity, higher = more binding, comparable within an allelic series); with HOXD13 [2], 9.33 upbm affinity estimate (log intensity, higher = more binding, comparable within an allelic series); in the experiment with HOXD13 [4] it was 9.26 upbm affinity estimate (log intensity, higher = more binding, comparable within an allelic series).

With AACTTCAT, the binding signal with HOXD13 [1] was 10.1 upbm affinity estimate (log intensity, higher = more binding, comparable within an allelic series); with HOXD13 [2], 10.6 upbm affinity estimate (log intensity, higher = more binding, comparable within an allelic series).

For GGGAGAAC, the binding signal with HOXD13 [1] was 9.51 upbm affinity estimate (log intensity, higher = more binding, comparable within an allelic series); with HOXD13 [2] it was 9.63 upbm affinity estimate (log intensity, higher = more binding, comparable within an allelic series); in the experiment with HOXD13 [4] it was 9.68 upbm affinity estimate (log intensity, higher = more binding, comparable within an allelic series).

With CCGTAAAA, the binding signal was 10.5 upbm affinity estimate (log intensity, higher = more binding, comparable within an allelic series) with HOXD13 [1]; 11.8 upbm affinity estimate (log intensity, higher = more binding, comparable within an allelic series) with HOXD13 [2]; 11.6 upbm affinity estimate (log intensity, higher = more binding, comparable within an allelic series) with HOXD13 [4].

As for GAGGGGCC, the binding signal was 9.41 upbm affinity estimate (log intensity, higher = more binding, comparable within an allelic series) in the experiment with HOXD13 [1]; 9.46 upbm affinity estimate (log intensity, higher = more binding, comparable within an allelic series) with HOXD13 [2]; 9.41 upbm affinity estimate (log intensity, higher = more binding, comparable within an allelic series) in the experiment with HOXD13 [4].

As for CATCGGGC, the binding signal in the experiment with HOXD13 [1] was 9.55 upbm affinity estimate (log intensity, higher = more binding, comparable within an allelic series); with HOXD13 [2] it was 9.52 upbm affinity estimate (log intensity, higher = more binding, comparable within an allelic series); with HOXD13 [4], 9.62 upbm affinity estimate (log intensity, higher = more binding, comparable within an allelic series).

For ATAACACG, the binding signal with HOXD13 [1] is 10.1 upbm affinity estimate (log intensity, higher = more binding, comparable within an allelic series); with HOXD13 [2], 10.7 upbm affinity estimate (log intensity, higher = more binding, comparable within an allelic series).

Turning to GGAGCAAC, the binding signal with HOXD13 [1] is 9.51 upbm affinity estimate (log intensity, higher = more binding, comparable within an allelic series); with HOXD13 [2] it was 9.53 upbm affinity estimate (log intensity, higher = more binding, comparable within an allelic series); with HOXD13 [4] it was 9.56 upbm affinity estimate (log intensity, higher = more binding, comparable within an allelic series).

As to CGTGCCCC, the binding signal is 9.51 upbm affinity estimate (log intensity, higher = more binding, comparable within an allelic series) in the experiment with HOXD13 [1]; 9.62 upbm affinity estimate (log intensity, higher = more binding, comparable within an allelic series) with HOXD13 [2]; 9.71 upbm affinity estimate (log intensity, higher = more binding, comparable within an allelic series) with HOXD13 [4].
